# A selection: hits, their analogues and other compounds. The true share with any hit is near 13%.
# Cycloheximide cs – affects cycloheximide protein synthesis inhibition readout, counter-screen. cell reporter, cycloheximide protein synthesis inhibition counterscreen. max response, %. 12% of 300,000 active; in the data active = max response mostly above about 13%, no sharp cut-off; inactive = mostly below about 14%; also: read at 38.3 µM for the half of the compounds with a filed dose; 0% is about no effect
# Shiga toxin inh – Shiga toxin inhibition. Vero cells, Shiga toxin protein synthesis inhibition reporter. inhibition, % at 38.7 µM. 9.2% of 290,000 active. AID 2315; in the data active = inhibition mostly above about 28%, no sharp cut-off; inactive = mostly below about 43%; also: 0% is about no effect
# HCV inhibitor – inhibitors of hepatitis C virus infection; Huh7.5.1 HCVcc-Cre infection, luciferase reporter, 44 h; 3.4% of 340,000 active; Potency, µM (series often up to 41.8 µM), for the others: top-dose activity change, negative = inhibition, usual class: inhibitors; active = well fitted inhibition curve with a large enough effect; inconclusive = small, poorly fitted or top-dose-only effect, or another doubt; inactive = no such curve, though single readings can be large or run the other way; also: potency is read from the fitted curve at half-maximal effect; % is scaled to controls: 0 for no effect and ±100 for the full control effect
#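 Infectious HCV cell culture screen: compound-treated cells (1,000/well, pre-plated 4 h) are infected with HCVcc-Cre at roughly 0.5 moi and grown 44 h. Infection is quantified by luciferase signal after 15 min substrate incubation at room temperature.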
# FMDV inh – foot and mouth disease virus antiviral activity; FMDV antiviral cell-based qHTS; Potency, µM (titrated, usually from 57.9 µM), for the others: at the highest dose activity change, negative = inhibition, actives largely listed as inhibitors; 1.2% of 410,000 active; AID 1159524; calls by dose curve; tested in HEK293T cells; also: read-out not given here; potency is read from the fitted curve at half-maximal effect; % is scaled to controls: 0 for no effect and ±100 for the full control effect; nearly all actives have a fitted effect of over 45% in size
# Lassa entry inh – blocks Lassa virus binding to or entry into cells | Potency, µM (series often up to 37.9 µM), inactives show top-dose activity change, negative = inhibition, hits mostly inhibitors | Lassa virus pseudotype entry inhibition, cell reporter | 1.2% of 300,000 active | AID 540256; calls by dose curve; tested in HEK293 cells; also: potency is read from the fitted curve at half-maximal effect; % is scaled to controls: 0 for no effect and ±100 for the full control effect; nearly all actives have a fitted effect of over 50% in size
# Marburg entry inh – inhibitors of Marburg virus binding or cell entry | Marburg virus pseudotyped entry inhibition, cell reporter | Potency, µM (titrated, usually from 37.8 µM), for the others: at the top dose activity change, negative = inhibition, usual class: inhibitors | 1.8% of 300,000 active | AID 540276; calls by dose curve; tested in HEK293 cells; also: potency is read from the fitted curve at half-maximal effect; % is scaled to controls: 0 for no effect and ±100 for the full control effect
# Starred values were filed as active, the others as inactive; ? = inconclusive; nt = no result given; + = active, no number; [ ] = another dose, or the depositor's remark.
SMILES,Cycloheximide cs,Shiga toxin inh,HCV inhibitor,FMDV inh,Lassa entry inh,Marburg entry inh
COc1ccc(NC(=O)c2c(NCc3sccc3C)sc3c2CCCCC3)c(OC)c1,nt,nt,nt,43.8%,-26.9%[46.1 µM],nt
COc1ccc(-c2ccc(-c3cc(=O)oc4cc(C)cc(C)c34)cc2)cc1,24.4,+,nt,nt,nt,nt
CCc1noc(C)c1C(=O)NNC(=O)COc1ccc(C)cc1,nt,nt,1.7%,-7.9%,15.6%,7.8%[46.1 µM]
COc1cc(OC)c(C2=NOC(C(=O)O)C2)cc1Cl (configuration not stated),-2.0,-24.0,-9.2%,nt,4.4%,-6.1%
Cc1ccc2nc(-c3cccc(N)c3)oc2c1,10.2,7.4,-20.4%,nt,?,?
Cc1ccc(S(=O)(=O)/N=C(\N)Nc2nc(C)c3ccccc3n2)cc1,20.5*,15.7,3.5%,49.3%,1.5%,?
CCOC(=O)c1ccc(NC(=O)C2(c3ccc(OC)cc3)CCCC2)cc1,8.5,10.7,-14.9%,?,11.2µM*,?
CCCOc1ccc(/C=N/Nc2ccccc2[N+](=O)[O-])c(OCCC)c1,27.9*,14.3,?,6.2%,?,-10.3%
Cc1cc(C(=O)Cn2nc(C(=O)O)c3ccccc3c2=O)c(C)n1-c1ccccc1,58.6*,95.4*,?,-7.2%,?,?
COC(=O)N1CCC2(CC1)CN(C(=O)Nc1ccccc1)C2,nt,nt,nt,22.2%,nt,nt
Clc1ccc(-c2csc(-c3cccnc3)n2)s1,32.1*,54.0*,?,67.0%,nt,nt
COc1ccc(-c2cc3ccc(OCC(C)=O)cc3oc2=O)cc1OC,24.8*,27.4*,-7.6%,5.1%,nt,nt
COc1ccc(NC(=O)Nc2nnc(C)s2)cc1,nt,nt,nt,30.6%,29.9%[46.1 µM],19.8%[46.1 µM]
Cn1nnnc1SCC(=O)N1CCc2ccccc21,-0.3,-10.2,6.3%,-1.7%,26.4%[46.1 µM],?
CC(C)CCNC(=O)c1csc2c1CCCCC2,46.9*,55.1*,0.6%,40.2%,-0.8%,18.9%[46.1 µM]
COC(=O)C1C(O)=C(C(C)=N)C(=O)CC1(C)C (configuration not stated),2.0,-5.3,5.8%,-7.5%,-1.1%,15.0%[46.1 µM]
Cc1ccc(NC(=O)Nc2nnc(Cc3ccc([N+](=O)[O-])cc3)s2)cc1,50.0*,77.2*,4.6%,40.6%,-3.7%,-7.4%
COc1ccccc1-c1cnn2c(NCc3ccccc3)cc(C)nc12,11.8,33.7,?,33.0%,nt,nt
Cc1cc(C)cc(-n2c(C)cc(C(=O)CSc3nnnn3C)c2C)c1,16.5,38.7,-6.5%,-18.0%,?,?
COc1ccc(OC)c(NC(=O)CNC(=O)Cn2cnc3ccccc3c2=O)c1,-2.1,-3.3,?,-4.3%,-4.4%,0.708µM*
COC(=O)Cc1ccc(NC(=S)NNC(=O)c2ccccc2Br)cc1,14.2,1.4,1.3%,6.0%,28.9%,?
Cn1cccc1C(=O)N/N=C/c1c(Cl)cccc1Cl,63.2*,60.6*,-7.5%,51.1%,?,-34.4%
NC(=O)c1ccsc1NC(=O)COC(=O)Cc1c[nH]c2ccccc12,nt,nt,?,20µM*,?,-12.7%
Cc1cc(C)cc(NC(=O)CCCn2nc(C)c3c(C)n(-c4ccccc4)nc3c2=O)c1,-2.0,-1.9,10.1%,-20.8%,?,nt
Cc1cccc(C)c1OCC(O)Cn1nnc2ccccc21 (configuration not stated),15.9*,7.0,?,?,11.7%,-4.2%
Cc1cc(C(=O)OCC(=O)NCc2ccccc2)c2ccccc2n1,nt,nt,-2.8%,?,1.2%,?
COc1ccc(C(=O)c2nc3ccccc3n2C(C)C)cc1OC,7.5,-7.1,-14.0%,-15.4%,nt,nt
Fc1ccc(NC(=S)Nc2ccc(Br)cc2)cc1,33.4*,5.3,?,-6.0%,?,-37.7%
CCc1c(C)nc2ncnn2c1N1CCN(S(=O)(=O)c2ccc(OC)cc2)CC1,-3.3,20.2,1.78µM*,-29.9%,?,?

# Assay outcomes (PubChem BioAssay)
